Structures are written as SMILES. Inconclusive results are not listed. Where a call stands in place of a potency, no number is given. Calls of active or inactive are those of the source. Calls follow the shape of the dose curve; as a rule, active = well fitted cell-killing curve with a large enough effect; inconclusive = small, poorly fitted or top-dose-only effect; inactive = flat fitted curve, though single readings scatter.

The nature of this experiment: Cell Viability - SH-SY5Y (AID 544). Also: nearly all actives have a fitted effect of over 55% in size. The note with it: SH-SY5Y neuroblastoma cell viability; viability change, negative = cytotoxic: at 92.2 µM (top of the series). The text has this: NIH Chemical Genomics Center [NCGC]
NIH Molecular Libraries Screening Centers Network [MLSCN]
National Institutes of Environmental Health Sciences [NIEHS]
National Toxicology Program [NTP]
We have developed a 1536-well cell-based assay for quantitative high throughput screening (qHTS) against a number of cell lines to determine in vitro cytotoxicity of small molecules. This particular assay uses the SH-SY5Y cell line which is derived from human neuroblastoma.
NCGC Assay Protocol Summary:
The CellTiter-Glo luminescent cell viability assay (Promega) is a homogeneous method to measure the number of viable cells in culture. The end point readout of this assay is based on quantitation of intracellular ATP, an indicator of metabolic activity, using the luciferase reaction. Luciferase catalyzes the oxidation of beetle Luciferin to oxyluciferin and light in the presence of ATP. The luminescent signal is proportional to amount of ATP present.
Using the CellTiter-Glo luminescent cell viability assay, the amount of cellular ATP was measured in the SH-SY5Y cell line with complete culture medium following compound treatment for 40 hours. The assay was performed in opaque white Kalypsys 1536-well plates. In the screen, tamoxifen and doxorubicin were used as positive controls. Library compounds were measured for their ability to cause acute toxicity in the cell line, as reflected by a decrease in intracellular ATP levels, in a concentration-dependent manner. […] AC50 values were determined from concentration-response data modeled with the standard Hill equation.
qHTS protocol for CellTiter Glo SH-SY5Y cellular assay
[Step] [Parameter] [Value] [Description]
1. Reagent; 5 uL; 1500 SH-SY5Y cells/well
2. Time; 5 hr; 37 °C incubation
4. Controls; 23 nL; Tamoxifen 0.34 uM to 100 uM & Doxorubicin 0.02 nM to 100 uM
5. Time; 40 hr; 37 °C incubation
6. Reagent; 5 uL; CellTiter Glo reagent
7. Time; 20 min; Room Temperature
8. Detection; Luminescence; Viewlux plate reader
Keywords: cell viability, cytotoxicity, SH-SY5Y cell line, luminescence, NTPHTS, NTPHTS_NCGC, NIEHS, EPA, DSSTox, MLSMR, MLSCN, NIH Roadmap, qHTS, NCGC
As to `Cc1cscn1`, the Potency result was “inactive”. In the case of `C=C(C)C(=O)OCC(C)C` it was “inactive”; in that of `NCCCCCCN`, “inactive”. Take `C[C@@H]1CC2(OC3C[C@@]4(C)C5=CC[C@H]6C(C)(C)C(O[C@@H]7OC[C@@H](O)[C@H](O)[C@H]7O)CC[C@@]67C[C@@]57CC[C@]4(C)C31)OC(O)C1(C)OC21` (stereo not given in full): the Potency entry is “inactive”. In the case of `CC(=O)c1ccccn1` it was “inactive”; in that of `CN(C)CCCCl`, “inactive”; in that of `O=C1OC(=O)c2cc([N+](=O)[O-])ccc21`, “inactive”.

Take `Cc1cc(C)cc(N)c1`: the Potency result is “inactive”. As to `Nc1ccccc1[N+](=O)[O-]`, the Potency entry is “inactive”. In the case of `CCCCC(C=O)CC` (stereo not given) it was “inactive”; in that of `CC(=O)Nc1ccc(N)cc1`, “inactive”; in that of `O=C1OC(=O)c2c(Cl)c(Cl)c(Cl)c(Cl)c21`, “inactive”. Take `CC(C)N=C=NC(C)C`: the Potency result is “inactive”.

Regarding `C/C=C1\CC2C=CC1C2` (stereo not given), the Potency result is “inactive”. As for `O=[N+]([O-])c1ccc(NCCO)c(OCCO)c1`, the Potency entry was “inactive”. Next, `CC#N`: “inactive”; `C=CCOC(=O)CCCCCCCC`: “inactive”. With `C=CCn1c(=O)n(CC=C)c(=O)n(CC=C)c1=O`, the Potency result was “inactive”. Next, `Cc1cccc([N+](=O)[O-])c1C(=O)O`: “inactive”; `Cc1cccc(C)c1O`: “inactive”; `CCCCC/C=C/C=C/C=O`: “inactive”. Consider `C[C@@H]1O[C@@H](O[C@@H]2[C@@H](O)[C@H](OCCc3ccc(O)c(O)c3)O[C@H](CO[C@@H]3O[C@H](CO)[C@@H](O)[C@H](O)[C@H]3O)[C@H]2OC(=O)/C=C/c2ccc(O)c(O)c2)[C@H](O)[C@H](O)[C@H]1O`, for which the Potency result is “inactive”. Consider `NC(=S)NNC(N)=S`, for which the Potency result is “inactive”. In the case of `CCCCC(CC)CO` (stereo not given) it was “inactive”; in that of `CC/C(C)=N/O`, “inactive”; in that of `CC(C)(C)OC=O`, “inactive”. Next, `Nc1nc(CC(=O)O)cs1`: “inactive”; `Cc1ccccc1Br`: “inactive”. Next, `COc1cccc2sc(N)nc12`: “inactive”. Regarding `CCN(C(=O)N(CC)c1ccccc1)c1ccccc1`, the Potency result is “inactive”. Regarding `O=[N+]([O-])c1ccccc1CCO`, the Potency result is “inactive”. Consider `O=[N+]([O-])c1cccc(Cl)c1`, for which the Potency entry was “inactive”. Consider `Cc1ccc(C(=O)O)cc1`, for which the Potency result was “inactive”. As to `CCNc1ccccc1`, the Potency result was “inactive”. In the case of `O=C(O)c1ccccc1C(=O)O` it was “inactive”; in that of `CC(=O)Nc1ccccc1C`, “inactive”; in that of `COc1ccc(OC)cc1`, “inactive”. Take `NS(=O)(=O)O`: the Potency result is “inactive”. As for `CC(=O)Nc1ccc(C)cc1`, the Potency result is “inactive”.

As to `C1CCOC1`, the Potency entry is “inactive”.
